Records with an inconclusive call do not appear. Where a structure was tested more than once in an assay, its records may differ in their call. The source made the active and inactive calls. The calls were made as follows: active = hit-call score of the fitted dose curve at least 0.9, where 1 is the maximum; inconclusive = response in the unintended direction; inactive = score below 0.9.

A short description of this assay: CCTE_Harrill_HTTr_CellCount_MCF7: CCTE's Cell Proliferation Assessment for the High-Throughput Transcriptomics (HTTr) Platform, Harrill Lab (AID 2284012).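 Also: cells exposed to compound for six hours; intended direction is loss of nuclei count meaning fewer cells.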 From the text: This is a cell-based assay that evaluates cell viability and cell growth using high content imaging to count the number of Hoechst-labeled nuclei that are present in an assay well in 384-well format.This is a cell-based assay that evaluates cell viability and cell growth in MCF-7 cells. This was part of a full screening experiment. High content imaging is used to count the number of Hoechst-labeled nuclei that are present in an assay well in 384-well format.The assay component endpoint CCTE_Harrill_HTTr_CellCount_MCF7 was analyzed with bidirectional fitting relation to DMSO as the negative control and baseline of activity. Using a type of viability reporter, loss-of-signal activity can be used to understand changes in cell count. To generalize the intended target to other relatable targets, this assay endpoint is annotated to cell cycle, where the subfamily is cell count.
Chemicals were tested in MCF7 cells in an eight point dilution series with a six hour exposure duration.
For `Brc1cc(Br)cc(Br)c1`, the molecule was called inactive.
For `Cc1ccc(C(C)(C)O)cc1`, the result was inactive.
Take `O=C1OC2(c3ccc(O)cc3Oc3cc(O)ccc32)c2ccccc21`: the result was inactive.
Still for that read-out and setting: next, `CCn1cc(C(=O)O)c(=O)c2ccc(C)nc21`: “inactive”; `O=C(c1ccc(OCCN2CCCCC2)cc1)c1c(-c2ccc(O)cc2)sc2cc(O)ccc12`: “inactive”.
Turning to `CC(=O)OC/C=C(C)/C=C/C=C(C)/C=C/C1=C(C)CCCC1(C)C`, the molecule was called inactive.
Same read-out and setting: with `CC(=O)N(C)C` the entry was “inactive”; with `O=c1cc(-c2ccc(O)cc2)oc2cc(O)cc(O)c12`, “inactive”.
For the molecule `CC12CCC(C1)C(C)(C)C2O` (stereo not given), the call was inactive.
Same read-out and setting: with `CC(=O)C1C(=O)C=C(C)OC1=O` (stereo not given) the entry was “inactive”; with `CN(C)C(=O)Nc1ccccc1`, “inactive”.
Still for that read-out and setting: next, `CCCCOCCOCCO`: “inactive”; `COc1ccc(C(C)=O)cc1`: “inactive”.
On to `COc1ccccc1O`, for which the outcome was inactive.
Take `O=C(O)c1ccccc1O`: the molecule was called inactive.
As to `CCCCOC(=O)C(C)OC(=O)CCC` (stereo not given), the call was inactive.
The same measure, in the same setting: with `NC(N)=NC(N)=NCCc1ccccc1` the entry was “inactive”; with `CCCCCCCCCC(=O)OCC`, “inactive”.
For the molecule `OC[C@H]1O[C@@H](O[C@H]2[C@H](O)[C@@H](O)[C@H](O)O[C@@H]2CO)[C@H](O)[C@@H](O)[C@H]1O`, the molecule was called inactive.
Still for that read-out and setting: next, `CC(=O)CC(=O)N(C)C`: “inactive”.
Still for that read-out and setting: next, `NC(=O)c1cccnc1`: “inactive”; `C#C[C@]1(O)CC[C@H]2[C@@H]3CCc4cc(O)ccc4[C@H]3CC[C@@]21C`: “inactive”; `CC(O)COCC(C)O` (stereo not given): “inactive”.
Same read-out and setting: next, `CC(=O)C1=C(C)[C@@H]2C[C@@]3(C1)[C@H](C)CC[C@H]3C2(C)C`: “inactive”.
For the molecule `CN1CCc2cccc3c2[C@H]1Cc1ccc(O)c(O)c1-3`, the outcome was inactive.
As for `CC/C(=C(\c1ccccc1)c1ccc(OCCN(C)C)cc1)c1ccccc1`, the AC50 is 72.5 µM (active) and the result was inactive.
Take `CC(C)(O)CCc1ccccc1`: the result was inactive.
For `O=C1CCCCCCCCCCCC(=O)OCCO1`, the molecule was called inactive.
Turning to `c1ccc(OCCOc2ccccc2)cc1`, the call was inactive.
Same read-out and setting: next, `NC(=O)c1c(Cl)cccc1Cl`: “inactive”; `CCCc1ccc(O)cc1`: “inactive”.
On to `CN(C)C`, for which the call was inactive.
As for `CN(C)CCCNCCCN(C)C`, the molecule was called inactive.
Same read-out and setting: next, `COc1ccc2[nH]cc(CCNC(C)=O)c2c1`: “inactive”; `CC1=CCC(C(C)(C)O)CC1` (stereo not given): “inactive”.
Take `O=C(O)c1cc2ccccc2cc1O`: the call was inactive.
Still for that read-out and setting: next, `C1COCO1`: “inactive”.
`Cc1cc(O)c2c(c1)C(=O)c1cc(O)cc(O)c1C2=O`: the result was inactive.
For `COC(=O)C(C)Oc1ccc(Oc2ncc(C(F)(F)F)cc2Cl)cc1` (stereo not given), the call was inactive.

The AC50 is the concentration giving half of the maximal activity seen.
